In the supplement of paper PMC4466140:

What follows are binders tested against AgAbp1 (assay: SPOT peptide array binding signal intensity (averaged, normalized) (arbitrary units (background-subtracted, floor 0; scale differs between SH3 domains)); higher = stronger binding of the SH3 domain to the peptide).
Outline: (§1)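 Four yeast species supplied the SH3 domains, which were expressed as GST fusions in E. coli BL21(DE3) and purified on glutathione Sepharose. Incubation with cellulose membranes carrying synthetic 15-mer peptides, cysteines exchanged for serines, ran overnight at 4°C at 10 μg/ml in TBS-based blocking buffer. Binding signal is reported as normalized, background-subtracted spot intensity averaged over replicates, in arbitrary units not shared between domains.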
With APERAVPILPPRNNV the “SPOT peptide array binding signal intensity” value was 7.5.

These binders were tested against AgBbc1 in the same assay as above.
Outline: as §1
For APERAVPILPPRNNV, the “SPOT peptide array binding signal intensity” value was 160.

These binders were tested against AgBem1-D1 in the same assay as above.
Outline: as §1
APERAVPILPPRNNV was tested, and the “SPOT peptide array binding signal intensity” value was 47.5.

These binders were tested against AgBzz1-D1 in the same assay as above.
Outline: as §1
With APERAVPILPPRNNV the “SPOT peptide array binding signal intensity” value was 84.5.

Each binder was assayed against AgBzz1-D2 in the same assay as above.
Outline: as §1
With APERAVPILPPRNNV the “SPOT peptide array binding signal intensity” value was 10.5.

Each binder was assayed against AgCyk3 in the same assay as above.
Outline: as §1
In the case of APERAVPILPPRNNV, the “SPOT peptide array binding signal intensity” value is reported as 9.

What follows are binders tested against AgFus1 in the same assay as above.
Outline: as §1
For APERAVPILPPRNNV, the “SPOT peptide array binding signal intensity” value was ≤ 0.

Each binder was assayed against AgHof1 in the same assay as above.
Outline: as §1
With APERAVPILPPRNNV the “SPOT peptide array binding signal intensity” value was 11.5.

Each binder was assayed against AgHse1 in the same assay as above.
Outline: as §1
With APERAVPILPPRNNV the “SPOT peptide array binding signal intensity” value was 24.5.

What follows are binders tested against AgLsb1 in the same assay as above.
Outline: as §1
APERAVPILPPRNNV was tested, and the “SPOT peptide array binding signal intensity” value was 109.

Each binder was assayed against AgLsb4 in the same assay as above.
Outline: as §1
With APERAVPILPPRNNV the “SPOT peptide array binding signal intensity” value was 2180.

Each binder was assayed against AgMyo5 in the same assay as above.
Outline: as §1
In the case of APERAVPILPPRNNV, the “SPOT peptide array binding signal intensity” value is reported as ≤ 0.

What follows are binders tested against AgNbp2 in the same assay as above.
Outline: as §1
APERAVPILPPRNNV was tested, and the “SPOT peptide array binding signal intensity” value was ≤ 0.

Each binder was assayed against AgRvs167 in the same assay as above.
Outline: as §1
With APERAVPILPPRNNV the “SPOT peptide array binding signal intensity” value was 87.8.

The binders below were run against AgSho1 in the same assay as above.
Outline: as §1
With APERAVPILPPRNNV the “SPOT peptide array binding signal intensity” value was ≤ 0.

The binders below were run against AgSla1-D1-D2 in the same assay as above.
Outline: as §1
With APERAVPILPPRNNV the “SPOT peptide array binding signal intensity” value was ≤ 0.

These binders were tested against AgSla1-D3 in the same assay as above.
Outline: as §1
For APERAVPILPPRNNV, the “SPOT peptide array binding signal intensity” value was 0.5.

These binders were tested against CaAbp1-D1 in the same assay as above.
Outline: as §1
In the case of APERAVPILPPRNNV, the “SPOT peptide array binding signal intensity” value is reported as 11.

What follows are binders tested against CaAbp1-D2 in the same assay as above.
Outline: as §1
With APERAVPILPPRNNV the “SPOT peptide array binding signal intensity” value was 14.

These binders were tested against CaBbc1 in the same assay as above.
Outline: as §1
For APERAVPILPPRNNV, the “SPOT peptide array binding signal intensity” value was 418.

These binders were tested against CaBem1-D1 in the same assay as above.
Outline: as §1
With APERAVPILPPRNNV the “SPOT peptide array binding signal intensity” value was 2.

These binders were tested against CaBzz1-D1 in the same assay as above.
Outline: as §1
For APERAVPILPPRNNV, the “SPOT peptide array binding signal intensity” value was ≤ 0.

The binders below were run against CaBzz1-D2 in the same assay as above.
Outline: as §1
With APERAVPILPPRNNV the “SPOT peptide array binding signal intensity” value was 28.5.

What follows are binders tested against CaCyk3 in the same assay as above.
Outline: as §1
APERAVPILPPRNNV was tested, and the “SPOT peptide array binding signal intensity” value was 42.5.

Each binder was assayed against CaFus1 in the same assay as above.
Outline: as §1
With APERAVPILPPRNNV the “SPOT peptide array binding signal intensity” value was 24.

Each binder was assayed against CaHof1 in the same assay as above.
Outline: as §1
APERAVPILPPRNNV was tested, and the “SPOT peptide array binding signal intensity” value was 3.5.

The binders below were run against CaHse1 in the same assay as above.
Outline: as §1
In the case of APERAVPILPPRNNV, the “SPOT peptide array binding signal intensity” value is reported as 7.25.

These binders were tested against CaLsb1 in the same assay as above.
Outline: as §1
For APERAVPILPPRNNV, the “SPOT peptide array binding signal intensity” value was ≤ 0.

What follows are binders tested against CaLsb4 in the same assay as above.
Outline: as §1
For APERAVPILPPRNNV, the “SPOT peptide array binding signal intensity” value was 2970.

What follows are binders tested against CaMyo5 in the same assay as above.
Outline: as §1
For APERAVPILPPRNNV, the “SPOT peptide array binding signal intensity” value was ≤ 0.

What follows are binders tested against CaNbp2 in the same assay as above.
Outline: as §1
In the case of APERAVPILPPRNNV, the “SPOT peptide array binding signal intensity” value is reported as 25.

The binders below were run against CaRvs167 in the same assay as above.
Outline: as §1
APERAVPILPPRNNV was tested, and the “SPOT peptide array binding signal intensity” value was 414.

Each binder was assayed against CaRvs167-3 in the same assay as above.
Outline: as §1
APERAVPILPPRNNV was tested, and the “SPOT peptide array binding signal intensity” value was ≤ 0.

Each binder was assayed against CaSho1 in the same assay as above.
Outline: as §1
In the case of APERAVPILPPRNNV, the “SPOT peptide array binding signal intensity” value is reported as 4.

The binders below were run against CaSla1-D1-D2 in the same assay as above.
Outline: as §1
APERAVPILPPRNNV was tested, and the “SPOT peptide array binding signal intensity” value was 1.

What follows are binders tested against CaSla1-D3 in the same assay as above.
Outline: as §1
For APERAVPILPPRNNV, the “SPOT peptide array binding signal intensity” value was ≤ 0.

These binders were tested against ScAbp1 in the same assay as above.
Outline: as §1
In the case of APERAVPILPPRNNV, the “SPOT peptide array binding signal intensity” value is reported as 1.5.

These binders were tested against ScBbc1 in the same assay as above.
Outline: as §1
For APERAVPILPPRNNV, the “SPOT peptide array binding signal intensity” value was 4.25.

These binders were tested against ScBem1-D1 in the same assay as above.
Outline: as §1
APERAVPILPPRNNV was tested, and the “SPOT peptide array binding signal intensity” value was ≤ 0.

The binders below were run against ScBzz1-D1 in the same assay as above.
Outline: as §1
In the case of APERAVPILPPRNNV, the “SPOT peptide array binding signal intensity” value is reported as 2.5.

Each binder was assayed against ScBzz1-D2 in the same assay as above.
Outline: as §1
In the case of APERAVPILPPRNNV, the “SPOT peptide array binding signal intensity” value is reported as ≤ 0.

These binders were tested against ScCyk3 in the same assay as above.
Outline: as §1
APERAVPILPPRNNV was tested, and the “SPOT peptide array binding signal intensity” value was 5.

The binders below were run against ScFus1 in the same assay as above.
Outline: as §1
APERAVPILPPRNNV was tested, and the “SPOT peptide array binding signal intensity” value was ≤ 0.

What follows are binders tested against ScHof1 in the same assay as above.
Outline: as §1
APERAVPILPPRNNV was tested, and the “SPOT peptide array binding signal intensity” value was 32.5.

These binders were tested against ScHse1 in the same assay as above.
Outline: as §1
In the case of APERAVPILPPRNNV, the “SPOT peptide array binding signal intensity” value is reported as ≤ 0.

These binders were tested against ScLsb1 in the same assay as above.
Outline: as §1
APERAVPILPPRNNV was tested, and the “SPOT peptide array binding signal intensity” value was 80.2.

Each binder was assayed against ScLsb2 in the same assay as above.
Outline: as §1
In the case of APERAVPILPPRNNV, the “SPOT peptide array binding signal intensity” value is reported as 18.

What follows are binders tested against ScLsb3 in the same assay as above.
Outline: as §1
With APERAVPILPPRNNV the “SPOT peptide array binding signal intensity” value was 4520.

The binders below were run against ScLsb4 in the same assay as above.
Outline: as §1
For APERAVPILPPRNNV, the “SPOT peptide array binding signal intensity” value was 1710.

What follows are binders tested against ScMyo3 in the same assay as above.
Outline: as §1
APERAVPILPPRNNV was tested, and the “SPOT peptide array binding signal intensity” value was 33.5.

What follows are binders tested against ScMyo5 in the same assay as above.
Outline: as §1
In the case of APERAVPILPPRNNV, the “SPOT peptide array binding signal intensity” value is reported as 2.75.

The binders below were run against ScNbp2 in the same assay as above.
Outline: as §1
With APERAVPILPPRNNV the “SPOT peptide array binding signal intensity” value was 6.

Each binder was assayed against ScPex13 in the same assay as above.
Outline: as §1
With APERAVPILPPRNNV the “SPOT peptide array binding signal intensity” value was 789.

Each binder was assayed against ScRvs167 in the same assay as above.
Outline: as §1
In the case of APERAVPILPPRNNV, the “SPOT peptide array binding signal intensity” value is reported as 966.

What follows are binders tested against ScSho1 in the same assay as above.
Outline: as §1
With APERAVPILPPRNNV the “SPOT peptide array binding signal intensity” value was 91.5.

The binders below were run against ScSla1-D1-D2 in the same assay as above.
Outline: as §1
In the case of APERAVPILPPRNNV, the “SPOT peptide array binding signal intensity” value is reported as 34.5.

The binders below were run against ScSla1-D3 in the same assay as above.
Outline: as §1
For APERAVPILPPRNNV, the “SPOT peptide array binding signal intensity” value was 1.

The binders below were run against SpAbp1-D1 in the same assay as above.
Outline: as §1
With APERAVPILPPRNNV the “SPOT peptide array binding signal intensity” value was 5.5.

What follows are binders tested against SpBbc1 in the same assay as above.
Outline: as §1
APERAVPILPPRNNV was tested, and the “SPOT peptide array binding signal intensity” value was 0.5.

The binders below were run against SpBzz1-D1 in the same assay as above.
Outline: as §1
With APERAVPILPPRNNV the “SPOT peptide array binding signal intensity” value was 81.

Each binder was assayed against SpBzz1-D2 in the same assay as above.
Outline: as §1
With APERAVPILPPRNNV the “SPOT peptide array binding signal intensity” value was ≤ 0.

These binders were tested against SpCyk3 in the same assay as above.
Outline: as §1
With APERAVPILPPRNNV the “SPOT peptide array binding signal intensity” value was 13.

Each binder was assayed against SpHof1 in the same assay as above.
Outline: as §1
In the case of APERAVPILPPRNNV, the “SPOT peptide array binding signal intensity” value is reported as 3.

The binders below were run against SpHof1-2 in the same assay as above.
Outline: as §1
APERAVPILPPRNNV was tested, and the “SPOT peptide array binding signal intensity” value was 8.

The binders below were run against SpHof1-3 in the same assay as above.
Outline: as §1
APERAVPILPPRNNV was tested, and the “SPOT peptide array binding signal intensity” value was 20.8.

The binders below were run against SpHse1 in the same assay as above.
Outline: as §1
With APERAVPILPPRNNV the “SPOT peptide array binding signal intensity” value was 2.5.

Each binder was assayed against SpLsb1 in the same assay as above.
Outline: as §1
In the case of APERAVPILPPRNNV, the “SPOT peptide array binding signal intensity” value is reported as 83.8.

These binders were tested against SpLsb4 in the same assay as above.
Outline: as §1
In the case of APERAVPILPPRNNV, the “SPOT peptide array binding signal intensity” value is reported as 3550.

These binders were tested against SpMyo1 in the same assay as above.
Outline: as §1
With APERAVPILPPRNNV the “SPOT peptide array binding signal intensity” value was 926.

Each binder was assayed against SpNbp2 in the same assay as above.
Outline: as §1
For APERAVPILPPRNNV, the “SPOT peptide array binding signal intensity” value was ≤ 0.

Each binder was assayed against SpPex13 in the same assay as above.
Outline: as §1
With APERAVPILPPRNNV the “SPOT peptide array binding signal intensity” value was 2.

These binders were tested against SpRvs167 in the same assay as above.
Outline: as §1
APERAVPILPPRNNV was tested, and the “SPOT peptide array binding signal intensity” value was 1250.

What follows are binders tested against SpSla1-D1-D2 in the same assay as above.
Outline: as §1
For APERAVPILPPRNNV, the “SPOT peptide array binding signal intensity” value was ≤ 0.

These binders were tested against SpSla1-D3 in the same assay as above.
Outline: as §1
In the case of APERAVPILPPRNNV, the “SPOT peptide array binding signal intensity” value is reported as ≤ 0.
